# Data published in PubChem BioAssay AID2685 (National Center for Advancing Translational Sciences (NCATS), 2010).
# The campaign covered roughly 320,000 compounds. About 2,100 (0.66%) were called active. Roughly 53% stayed inconclusive and do not appear here. Calls come from the whole dose curve; as a rule, active = well fitted inhibition curve with a large enough effect in the signal ratio, with a control signal flat (not every such curve was filed as active); inconclusive = small, poorly fitted or top-dose-only effect, or effect the other way, or a change in a side signal; inactive = flat fitted curve, though single readings scatter; the % refers to the signal ratio. What follows is part of a selection rich in actives, with near analogues and random picks from the rest.
# Experiment: qHTS Assay for Lipid Storage Modulators in Drosophila S3 Cells;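 for cell number change: cells counted by Cell Tracker Red CMTPX staining in the red channel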; for lipid storage change, negative = inhibition: % is set by controls: 0 for no effect and ±100 for the full control effect
# Details: BODIPY lipid droplet fluorescence, 18-24 h, cells fed with added oleic acid; cell number change: measured here: cell count max response; series mostly up to 46.1 µM; lipid storage change, negative = inhibition: at the top concentration
# Outline: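 Drosophila S3 cells loaded with oleic acid (400 uM, as added) and compounds at several concentrations; lipid droplets imaged by 488-nm laser-scanning cytometry, 500–530 nm intensity and object ratio to cell channel. Percent activity normalized to 20 uM Triacsin C.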
# Potency is the fitted concentration of half-maximal effect.
Structure (SMILES),"lipid storage change, negative = inhibition",cell number change [%],outcome,Potency
Cc1cccc(NC(=O)CSc2nnnn2C)n1,-8.83% (inactive),-5.08,–,–
Cc1ccc(C2C(C(=O)c3ccco3)=C(O)C(=O)N2c2ncccn2)cc1 (stereo not drawn),14.9% (inactive),10.6,–,–
O=C1NCCCC1C(=O)NCCN1C(=O)CCC1=O (stereo not drawn),0.15% (inactive),-2.23,–,–
Cc1ccc(P(=O)(OCCN2CCOCC2)C(C)(C)C)o1 (stereo not drawn),-11.2% (inactive),-0.698,–,–
O=S(=O)(NC(=NCc1ccccc1)c1ccccc1)c1ccc(Br)cc1,-17.1% (inactive),2.37,–,–
COc1ccc(CNC(=O)COC(=O)c2cc3ccccc3o2)cc1,–,–,inactive,–
CCC(=O)NC(C)c1cc(Cl)c2ccccc2c1O (stereo not drawn),12.7% (inactive),-12.2,–,–
COCCn1c(=O)[nH]c(=O)c2c(C(F)(F)F)cc(-c3cccs3)nc21,7.94% (inactive),6.31,–,–
CCOc1nc(-c2ccccc2)ccc1-c1noc(-c2ccco2)n1,4.86% (inactive),-9.76,–,–
C[N+]1(CCCCSc2ccc(O)cc2)CCCCC1,–,-4.93,–,4.61 µM (active)
Cc1ccc(C)c(S(=O)(=O)Nc2ccc(C(=O)NCC(c3ccco3)N3CCCCC3)cc2)c1 (stereo not drawn),-6.69% (inactive),16,–,–
CC1(C)Cc2c(c(=S)nc(-c3ccccc3)n2CCO)CO1,–,-12.1,–,0.259 µM (active)
CN(C)CCCNC(=O)C(=O)NCC1OCCN1S(=O)(=O)c1cccs1 (stereo not drawn),-20.9% (inactive),1.62,–,–
C[C@@H]1CCC(=O)N(C[C@@H](C)CSc2ccccc2)CC1,–,11.7,inactive,–
O=C(Oc1ccc(N(C(=O)c2ccncc2)S(=O)(=O)c2ccc(F)cc2)cc1)c1ccncc1,7.39% (inactive),–,–,–
COc1ccc(CNC(=O)CN(Cc2ccc(Cl)cc2)S(C)(=O)=O)cc1,6.59% (inactive),15.2,–,–
CCn1c(C)c(C(C)=O)c(SC)nc1=S,–,-9.08,–,23.1 µM (active)
CCOC(=O)/C(=N\NC(=O)c1ccccc1)c1ccccc1,-1.81% (inactive),17.6,–,–
COc1ccc(Cl)cc1S(=O)(=O)N(C)CC(=O)NCc1ccc2c(c1)OCO2,-3.57% (inactive),13.5,–,–
O=c1c(Cl)c(Cl)cnn1Cc1ccccc1Cl,–,-22.7,–,14.6 µM (active)
CC(C)CN(C(=O)CCC(=O)OCC(=O)N(C)c1ccccc1)c1c(N)n(CC(C)C)c(=O)[nH]c1=O,16.2% (inactive),–,–,–
COc1ccccc1NC(=O)CC(NC1CCCCC1)C(=O)O (stereo not drawn),3.12% (inactive),3.03,–,–
Cc1cc(Cl)ccc1NC(=S)NCc1ccco1,-3.05% (inactive),-9.3,–,–
CS(=O)(=O)Nc1cccc(C2=NN(S(=O)(=O)c3ccccc3)C(c3ccco3)C2)c1 (stereo not drawn),0.748% (inactive),-5.75,–,–

Structure (SMILES),"lipid storage change, negative = inhibition",cell number change [%],outcome,Potency
COc1ccc(CCNC(=O)CN2C(=O)c3ccccc3S2(=O)=O)cc1OC,–,-27.6,–,23.1 µM (active)
CC(C)N1C(=O)N(c2ccccc2)C(C)(O)CC1(C)C (stereo not drawn),–,–,inactive,–
O=C(CCN1C(=O)/C(=C/c2cccs2)SC1=S)Nc1ccc(C(=O)O)c(O)c1,–,-26.8,inactive,–
NC(=O)c1ccc(NC(=O)COC(=O)/C=C/c2ccc3c(c2)OCO3)cc1,-1.6% (inactive),9.72,–,–
Cc1cccc(C)c1NC(=O)CS(=O)CC(=O)NCC1OCCc2ccccc21 (stereo not drawn),-1.05% (inactive),9.92,–,–
C=CCn1c(CCNC(=O)c2cccs2)nnc1SCC(=O)c1cccc([N+](=O)[O-])c1,–,21.8,inactive,–
Nc1ncc(Br)cc1S(=O)(=O)Nc1cc(C(F)(F)F)cc(C(F)(F)F)c1,–,-15.9,–,0.58 µM (active)
COc1cc(CO)cc(Br)c1OCC(=O)O,–,9.61,–,2.06 µM (active)
Cc1cc(-c2ccc(Cl)cc2Cl)c(C#N)c(=O)[nH]1,–,–,inactive,–
COc1ccc(NC(=O)C2CCCN2C(=O)NCc2ccccc2)c(OC)c1 (stereo not drawn),–,-2.72,inactive,–
Cc1nc(NS(=O)(=O)c2ccccc2)sc1NC(=O)Nc1ccc(Cl)cc1,–,3.01,inactive,–
CCC(OC(=O)c1nsc(Cl)c1Cl)C(=O)NCc1cccs1 (stereo not drawn),–,3.99,inactive,–
COc1ccc(NC(=O)CC2C(=O)NCCN2C(=O)Nc2ccc(C(F)(F)F)cc2)cc1 (stereo not drawn),0.561% (inactive),12.2,–,–
O=C(C1COc2ccccc2O1)N1CCCC1 (stereo not drawn),–,0.347,–,6.51 µM (active)
N#Cc1sc2nc(-c3cccs3)cc(-c3ccc(F)cc3)c2c1N,22.1% (inactive),-15.9,–,–
O=C(CC(NC(=O)c1ccccc1Cl)c1ccccc1)NCCc1ccc(Cl)cc1 (stereo not drawn),5.66% (inactive),10.1,–,–
CC1(C)CC2CC(C)(CN2C(=O)c2cccs2)C1 (stereo not drawn),-0.663% (inactive),-7.87,–,–
CCN1c2ccccc2S(=O)(=O)c2ccccc21,–,-15.5,–,1.84 µM (active)
COC(=O)C1CCN(S(C)(=O)=O)CC1,3.84% (inactive),4.24,–,–
CC(=O)Nc1ccc(NC(=O)C2CC(=O)Nc3nc4ccccc4n32)cc1 (stereo not drawn),9.73% (inactive),-1.64,–,–
Cc1ccc(NC(=O)c2cccs2)cc1NC(=O)c1cccc(F)c1,16.8% (inactive),9.07,–,–
COc1ccc(NC(=O)CSc2nc3ccccc3nc2N2CCCC2)cc1,–,-11.5,inactive,–
O=C(NCc1nnc(SCC(=O)N2CCc3ccccc32)o1)c1cccs1,2.4% (inactive),-1.06,–,–
CCSc1nnc(NC(=O)Nc2cccc(C)c2)s1,-12.7% (inactive),17,–,–

Structure (SMILES),"lipid storage change, negative = inhibition",cell number change [%],outcome,Potency
Cc1ccc(CNC(=O)C2(C)Oc3ccccc3NC2=O)cc1 (stereo not drawn),18.2% (inactive),-6.1,–,–
Cc1ccc(C(CNS(=O)(=O)c2ccccc2)N2CCN(C)CC2)cc1 (stereo not drawn),–,–,inactive [at 0.0737 µM],–
CC(=O)c1ccc(S(=O)(=O)N2CCN(CC(=O)Nc3ccc(Cl)c([N+](=O)[O-])c3)CC2)cc1,–,-15.2,–,29.1 µM (active)
CC12COC3(C(=O)Nc4nccs4)CC1CCC32C (stereo not drawn),–,20.9,inactive,–
COC(=O)C1=C(NC(=O)C2CCCCC2)CCS1,1.08% (inactive),-10,–,–
CCN(CC)S(=O)(=O)c1cccc(NC(=O)c2ccc(SC)cc2OC)c1,24.1% (inactive),22.2,–,–
CC(C)(C)c1nc(CN2CCCCC2)cc(CN2CCCCC2)c1O,–,-1.12,–,20.6 µM (active)
CCc1cc2c(-c3ccccc3)cc(=O)oc2cc1OCC(C)=O,–,-1.82,–,0.651 µM (active)
CCOc1ccccc1CNC(=O)c1ccc(Sc2ccc(Cl)cc2)c(NC(C)=O)c1,22.8% (inactive),7.67,–,–
O=C(O)c1ccc(-c2nc(-c3ccccc3)c(-c3cccs3)[nH]2)cc1,13.4% (inactive),16.3,–,–
Oc1[nH]c2ccccc2c1N=Nc1c(F)c(F)c(Cl)c(F)c1F,-1.55% (inactive),-0.455,–,–
Cc1ccc(/C=N/n2c(-c3ccccc3)n[nH]c2=S)cc1,15.2% (inactive),7.92,–,–
COc1ccc(NC(=O)C2CCN(S(=O)(=O)c3c(C)noc3C)CC2)cc1OC,-10.7% (inactive),0.165,–,–
CCOC(=O)C(=NC(C)CC)NNc1cccc(C(F)(F)F)c1 (stereo not drawn),-2.64% (inactive),0.302,–,–
O=C(NNC(=O)c1ccc2ccccc2c1O)Nc1ccc(F)cc1,-1.42% (inactive),22.7,–,–
FC(F)(F)c1nnc(-c2ccccc2)nc1N1CCOCC1,–,–,inactive,–
O=C(CN1CCOC1=O)N1CCCC(N2CCN(c3cccc(C(F)(F)F)c3)CC2)C1 (stereo not drawn),–,-10.2,inactive,–
Cc1ccc(NC(=O)CS(=O)CC(=O)NCCCc2ccccc2)cc1Cl (stereo not drawn),-6.88% (inactive),–,–,–
CCN1CCN(C(C)C(=O)Nc2c(C)n(C)n(-c3ccccc3)c2=O)CC1 (stereo not drawn),–,-2.1,inactive,–
O=C(C1COc2ccccc2O1)N1CCCCC1 (stereo not drawn),-14.7% (inactive),3.75,–,–
COc1cc(/C=C2\C(=N)N3N=CSC3=NC2=O)ccc1OS(=O)(=O)c1ccccc1,–,-21.2,–,2.06 µM (active)
COc1ccc(CC(=O)Nc2ccc(/C(C)=N\NC(=O)c3ccc(Br)o3)cc2)cc1,-18.3% (inactive),2.49,–,–
CC(=O)c1ccc(NC(=O)CN(C)CC(=O)Nc2cccc(F)c2)cc1,–,10.5,inactive,–
CCC(NC(=O)Nc1nnc(C(F)(F)F)s1)(C(F)(F)F)C(F)(F)F,–,-12.6,–,16.4 µM (active)

Structure (SMILES),"lipid storage change, negative = inhibition",cell number change [%],outcome,Potency
O=C(NC1CCN(S(=O)(=O)c2ccc(Cl)c(F)c2)CC1)c1cccnc1,-20% (inactive),-17.9,–,–
CC(C)(C)NCC(O)COc1c(F)cc(Br)cc1F (stereo not drawn),–,-21.9,–,29.1 µM (active)
Cc1ccc(C(=O)NNc2ncnc3c2cnn3C)cc1,–,-1.39,inactive,–
O=C(Nn1c(=O)[nH]c2ccsc2c1=O)c1ccccc1,-5.8% (inactive),-16.2,–,–
CCOC(=O)N1CCN(C(=O)c2ccc(Cn3c(=S)[nH]c4cc(OCC)c(OCC)cc4c3=O)cc2)CC1,–,–,inactive,–
Clc1ccc(OCc2cn3cccnc3n2)c2ncccc12,–,–,inactive,–
COc1ccc(-n2ncc(C(C)NS(=O)(=O)c3ccc(C(C)=O)cc3)c2C)cc1 (stereo not drawn),-20.7% (inactive),-7.79,–,–
Cc1ccc(OCC(=O)NNC(=O)c2cccnc2)cc1C,-5.08% (inactive),0.125,–,–
CCS(=O)(=O)N1Cc2ccccc2CC1C(=O)NC(C)C12CC3CC(CC(C3)C1)C2 (stereo not drawn),–,-29.2,–,23.1 µM (active)
CCCCn1c(-c2cccc(C)c2)nc2cc3[nH]c(=O)c(C(C)C)nc3cc21,-14.5% (inactive),-25.6,–,–
O=C(c1ccncc1)N1CCN(C(=O)c2cccc3ccccc23)CC1,13.3% (inactive),6.28,–,–
O=C(Nc1nc(-c2ccccn2)cs1)c1ccco1,–,-10.5,inactive,–
CC(C)C(=O)Nc1cccc(C(=O)Nc2ccc(S(=O)(=O)N3CCOCC3)cc2)c1,–,-1.62,–,13 µM (active)
O=C(CNC(=O)c1ccccc1)OCc1cccc([N+](=O)[O-])c1,–,-2.11,inactive,–
Cc1ccc(C)c(NC(=O)COc2coc(CN3CCc4ccccc4C3)cc2=O)c1,–,-25.7,–,6.51 µM (active)
CCCCCCSc1ccc([C@@H]2[C@H]3C(=O)N(CC)C(=O)[C@H]3[C@]3(C(=O)OC)CCCN23)cc1,–,–,–,0.517 µM (active)
CC1CCCCN1S(=O)(=O)c1ccc2c(c1)CCN2C(=O)CCC(=O)O (stereo not drawn),–,10,inactive,–
C/C(=N\Nc1ccc([N+](=O)[O-])cc1)c1ccc2c(c1)OCO2,-8.87% (inactive),-16.9,–,–
COc1ccc(CCNc2c(C=O)c(=O)[nH]c3ccccc23)cc1OC,–,–,inactive,–
CN(C)c1ccc(NC(=O)C[n+]2ccccc2)cc1,22.6% (inactive),22.5,–,–
COc1ccc(-n2c(C)cc(/C=C3\SC(=S)N(Cc4ccco4)C3=O)c2C)cc1,–,-10.6,inactive,–
CC1CN(C(=O)c2cccc(S(=O)(=O)N3CCN(c4ccccc4)CC3)c2)CC(C)O1 (stereo not drawn),13.5% (inactive),2.24,–,–
COc1cc(-c2nnc(SC(C)C(=O)Nc3c(C)n(C)n(-c4ccccc4)c3=O)o2)cc(OC)c1OC (stereo not drawn),–,-15.3,–,25.9 µM (active)
